Laboratory results reported in paper PMC7862700, “An all-to-all approach to the identification of sequence-specific readers for epigenetic DNA modifications on cytosine”.

What was measured:
Assay in all cases: DAPPL (digital affinity profiling via proximity ligation, sequencing); 10 mM Tris-HCl pH 7.5, 50 mM NaCl, 1 mM DTT, 4% glycerol, room temperature, 30 min; GST-TFs on glutathione beads, 16-mer random dsDNA library, 0.1% formaldehyde crosslink after washing; high values mean tight binding
[1] = biological target: T1, FEV (Homo sapiens, UniProt Q99581 1-238); conditions: protein: recombinant; tags: N-terminal GST; dsDNA, one strand shown
T1 sequence: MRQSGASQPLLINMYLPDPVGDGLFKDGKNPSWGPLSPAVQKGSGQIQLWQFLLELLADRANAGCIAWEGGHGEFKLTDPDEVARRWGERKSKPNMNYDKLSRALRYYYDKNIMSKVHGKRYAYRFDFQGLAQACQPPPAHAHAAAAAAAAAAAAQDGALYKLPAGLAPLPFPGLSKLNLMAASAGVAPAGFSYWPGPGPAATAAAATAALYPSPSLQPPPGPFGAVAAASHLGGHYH
Method in brief: (§1)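 Binding signal is each hexamer's read frequency for a factor divided by its frequency in the tag-only sample. The factors were GST-fused human transcription factors from yeast, captured on glutathione beads, DNA-barcoded and pooled with that sample. Pools were incubated with 200 nmole of a random double-stranded 16-mer DNA library in Tris/NaCl/DTT/glycerol buffer at room temperature for 30 min, then washed, crosslinked with 0.1% formaldehyde, proximity-ligated with BsaI/T4 ligase (1 h, 37 °C), PCR-amplified and sequenced on an Illumina NextSeq500.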

[2] = biological target: ETV5 (Homo sapiens, UniProt P41161 1-510); conditions: protein: recombinant; tags: N-terminal GST; dsDNA, one strand shown
Method in brief: as §1

[3] = biological target: HSF1 (Homo sapiens, UniProt Q00613 1-529); conditions: protein: recombinant; tags: N-terminal GST; chain copies: 3; dsDNA, one strand shown
Method in brief: as §1

[4] = biological target: T2, SPIC (Homo sapiens, UniProt Q8N5J4 1-248); conditions: protein: recombinant; tags: N-terminal GST; dsDNA, one strand shown
T2 sequence: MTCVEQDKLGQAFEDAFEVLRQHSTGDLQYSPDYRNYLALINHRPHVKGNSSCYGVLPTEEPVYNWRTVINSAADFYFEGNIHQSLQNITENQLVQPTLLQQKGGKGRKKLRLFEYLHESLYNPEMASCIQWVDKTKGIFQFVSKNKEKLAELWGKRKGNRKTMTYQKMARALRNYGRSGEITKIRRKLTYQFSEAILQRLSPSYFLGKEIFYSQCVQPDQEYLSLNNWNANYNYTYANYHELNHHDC
Method in brief: as §1

[5] = biological target: ELF4 (Homo sapiens, UniProt Q99607 1-663); conditions: protein: recombinant; tags: N-terminal GST; dsDNA, one strand shown
Method in brief: as §1

[6] = biological target: T3, ELK4 (Homo sapiens, UniProt P28324-2 1-405); conditions: protein: recombinant; tags: N-terminal GST; dsDNA, one strand shown
T3 sequence: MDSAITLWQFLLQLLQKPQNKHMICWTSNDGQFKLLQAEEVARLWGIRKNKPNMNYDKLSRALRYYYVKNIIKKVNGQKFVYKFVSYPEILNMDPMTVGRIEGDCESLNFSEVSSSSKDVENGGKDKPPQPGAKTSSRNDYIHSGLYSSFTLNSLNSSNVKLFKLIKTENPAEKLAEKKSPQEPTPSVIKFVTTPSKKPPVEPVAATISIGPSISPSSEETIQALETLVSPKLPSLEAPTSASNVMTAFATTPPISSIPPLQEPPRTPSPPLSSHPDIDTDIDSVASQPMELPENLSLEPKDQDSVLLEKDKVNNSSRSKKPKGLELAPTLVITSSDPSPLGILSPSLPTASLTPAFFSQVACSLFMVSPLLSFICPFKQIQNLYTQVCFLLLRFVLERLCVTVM
Method in brief: as §1

[7] = biological target: T4, ETV2 (Homo sapiens, UniProt O00321 1-342); conditions: protein: recombinant; tags: N-terminal GST; dsDNA, one strand shown
T4 sequence: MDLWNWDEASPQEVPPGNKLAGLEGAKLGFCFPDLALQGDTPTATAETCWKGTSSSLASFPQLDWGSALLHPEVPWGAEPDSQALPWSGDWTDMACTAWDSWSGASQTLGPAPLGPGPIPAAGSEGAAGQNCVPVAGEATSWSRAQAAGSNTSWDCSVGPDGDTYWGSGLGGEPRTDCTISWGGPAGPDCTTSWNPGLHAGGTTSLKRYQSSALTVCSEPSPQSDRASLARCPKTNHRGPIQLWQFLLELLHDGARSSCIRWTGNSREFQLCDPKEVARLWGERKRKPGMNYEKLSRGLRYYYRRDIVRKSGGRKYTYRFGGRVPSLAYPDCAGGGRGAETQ
Method in brief: as §1

[8] = biological target: T5, ELF3 (Homo sapiens, UniProt P78545 1-371); conditions: protein: recombinant; tags: N-terminal GST; dsDNA, one strand shown
T5 sequence: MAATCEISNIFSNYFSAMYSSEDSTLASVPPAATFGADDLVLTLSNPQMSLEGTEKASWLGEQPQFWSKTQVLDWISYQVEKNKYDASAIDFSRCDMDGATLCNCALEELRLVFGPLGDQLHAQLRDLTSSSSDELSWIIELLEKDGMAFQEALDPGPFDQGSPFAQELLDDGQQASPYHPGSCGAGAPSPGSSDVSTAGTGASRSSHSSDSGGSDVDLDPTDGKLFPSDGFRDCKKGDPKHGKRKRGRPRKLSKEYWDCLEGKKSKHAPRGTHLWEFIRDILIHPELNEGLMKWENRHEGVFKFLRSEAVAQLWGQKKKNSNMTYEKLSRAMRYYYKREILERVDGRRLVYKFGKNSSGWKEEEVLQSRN
Method in brief: as §1

[9] = biological target: CRX (Homo sapiens, UniProt O43186 1-299); conditions: protein: recombinant; tags: N-terminal GST; dsDNA, one strand shown
Method in brief: as §1

[10] = biological target: ETV1 (Homo sapiens, UniProt P50549 1-477); conditions: protein: recombinant; tags: N-terminal GST; dsDNA, one strand shown
Method in brief: as §1

[11] = biological target: T6, ERF (Homo sapiens, UniProt P50548 1-548); conditions: protein: recombinant; tags: N-terminal GST; dsDNA, one strand shown
T6 sequence: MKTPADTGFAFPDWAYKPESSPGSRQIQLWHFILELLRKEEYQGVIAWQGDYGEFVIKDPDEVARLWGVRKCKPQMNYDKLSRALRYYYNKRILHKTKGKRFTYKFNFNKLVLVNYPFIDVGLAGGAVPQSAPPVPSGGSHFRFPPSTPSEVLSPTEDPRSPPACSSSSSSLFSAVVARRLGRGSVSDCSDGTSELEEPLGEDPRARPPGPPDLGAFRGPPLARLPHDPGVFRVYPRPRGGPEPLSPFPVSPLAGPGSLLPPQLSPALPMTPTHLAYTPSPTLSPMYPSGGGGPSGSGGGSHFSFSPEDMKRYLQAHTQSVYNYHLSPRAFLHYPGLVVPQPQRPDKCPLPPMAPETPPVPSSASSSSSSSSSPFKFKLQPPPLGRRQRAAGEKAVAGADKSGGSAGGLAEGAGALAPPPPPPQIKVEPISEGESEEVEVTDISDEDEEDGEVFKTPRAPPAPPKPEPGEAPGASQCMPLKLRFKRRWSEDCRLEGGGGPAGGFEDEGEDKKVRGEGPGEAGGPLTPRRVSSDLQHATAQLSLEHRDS
Method in brief: as §1

[12] = biological target: T7, ETV3L (Homo sapiens, UniProt Q6ZN32 1-361); conditions: protein: recombinant; tags: N-terminal GST; dsDNA, one strand shown
T7 sequence: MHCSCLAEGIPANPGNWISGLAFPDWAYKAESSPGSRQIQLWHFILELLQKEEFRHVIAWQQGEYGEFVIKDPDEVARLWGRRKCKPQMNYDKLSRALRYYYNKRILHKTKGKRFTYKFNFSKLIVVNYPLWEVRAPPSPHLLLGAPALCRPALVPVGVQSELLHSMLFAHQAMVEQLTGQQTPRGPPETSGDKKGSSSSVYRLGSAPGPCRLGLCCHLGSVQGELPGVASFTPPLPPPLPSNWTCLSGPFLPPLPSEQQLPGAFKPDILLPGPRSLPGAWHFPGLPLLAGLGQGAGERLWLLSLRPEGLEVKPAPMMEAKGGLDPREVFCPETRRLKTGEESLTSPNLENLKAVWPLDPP
Method in brief: as §1

[13] = biological target: T8, ETS2 (Homo sapiens, UniProt P15036 1-469); conditions: protein: recombinant; tags: N-terminal GST; dsDNA, one strand shown
T8 sequence: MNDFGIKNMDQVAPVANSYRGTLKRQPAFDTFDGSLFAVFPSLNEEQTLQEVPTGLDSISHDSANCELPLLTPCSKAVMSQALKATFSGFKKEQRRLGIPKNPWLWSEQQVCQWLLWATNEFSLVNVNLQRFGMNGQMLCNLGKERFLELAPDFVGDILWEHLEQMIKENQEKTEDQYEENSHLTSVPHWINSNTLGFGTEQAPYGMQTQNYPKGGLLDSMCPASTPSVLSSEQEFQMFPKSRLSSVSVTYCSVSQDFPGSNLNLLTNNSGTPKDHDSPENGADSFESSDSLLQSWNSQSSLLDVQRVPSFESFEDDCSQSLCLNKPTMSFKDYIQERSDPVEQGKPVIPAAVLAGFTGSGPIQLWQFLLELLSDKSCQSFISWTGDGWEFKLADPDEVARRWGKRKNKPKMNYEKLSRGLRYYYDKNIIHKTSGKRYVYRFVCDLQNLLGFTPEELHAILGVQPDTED
Method in brief: as §1

[14] = biological target: T9, SPDEF (Homo sapiens, UniProt O95238 1-335); conditions: protein: recombinant; tags: N-terminal GST; dsDNA, one strand shown
T9 sequence: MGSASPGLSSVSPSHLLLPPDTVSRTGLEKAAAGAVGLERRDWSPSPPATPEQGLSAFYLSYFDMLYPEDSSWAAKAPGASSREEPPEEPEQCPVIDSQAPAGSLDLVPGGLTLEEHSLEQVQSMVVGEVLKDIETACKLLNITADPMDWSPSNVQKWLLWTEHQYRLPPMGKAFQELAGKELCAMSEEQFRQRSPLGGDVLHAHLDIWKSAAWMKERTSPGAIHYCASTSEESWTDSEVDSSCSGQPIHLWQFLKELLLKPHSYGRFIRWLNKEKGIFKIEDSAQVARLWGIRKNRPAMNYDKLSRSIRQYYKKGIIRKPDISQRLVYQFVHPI
Method in brief: as §1

[15] = biological target: T10, ETV7 (Homo sapiens, UniProt Q9Y603 1-341); conditions: protein: recombinant; tags: N-terminal GST; dsDNA, one strand shown
T10 sequence: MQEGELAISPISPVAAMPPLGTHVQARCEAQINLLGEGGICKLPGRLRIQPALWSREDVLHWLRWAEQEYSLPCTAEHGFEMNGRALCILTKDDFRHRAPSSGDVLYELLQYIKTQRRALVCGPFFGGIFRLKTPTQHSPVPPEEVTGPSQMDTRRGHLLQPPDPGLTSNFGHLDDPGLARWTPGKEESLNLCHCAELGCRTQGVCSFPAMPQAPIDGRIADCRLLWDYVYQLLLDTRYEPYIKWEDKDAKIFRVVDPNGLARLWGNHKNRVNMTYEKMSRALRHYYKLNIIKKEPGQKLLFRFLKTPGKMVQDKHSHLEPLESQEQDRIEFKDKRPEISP
Method in brief: as §1

[16] = biological target: T11, ELF5 (Homo sapiens, UniProt Q9UKW6-2 1-255); conditions: protein: recombinant; tags: N-terminal GST; dsDNA, one strand shown
T11 sequence: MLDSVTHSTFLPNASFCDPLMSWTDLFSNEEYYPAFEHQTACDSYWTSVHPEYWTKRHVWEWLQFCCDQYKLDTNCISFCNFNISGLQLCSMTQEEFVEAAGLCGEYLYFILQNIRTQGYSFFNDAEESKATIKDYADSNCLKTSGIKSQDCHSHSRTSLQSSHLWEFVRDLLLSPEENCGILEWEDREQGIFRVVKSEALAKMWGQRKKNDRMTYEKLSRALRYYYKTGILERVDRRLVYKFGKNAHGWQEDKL
Method in brief: as §1

[17] = biological target: T12, ETV3 (Homo sapiens, UniProt P41162-2 1-143); conditions: protein: recombinant; tags: N-terminal GST; dsDNA, one strand shown
T12 sequence: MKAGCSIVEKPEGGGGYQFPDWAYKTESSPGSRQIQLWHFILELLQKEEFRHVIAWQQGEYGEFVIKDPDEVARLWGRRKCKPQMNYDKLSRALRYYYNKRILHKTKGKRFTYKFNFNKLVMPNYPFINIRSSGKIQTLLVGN
Method in brief: as §1

[18] = biological target: ETV6 (Homo sapiens, UniProt P41212 1-452); conditions: protein: recombinant; tags: N-terminal GST; dsDNA, one strand shown
Method in brief: as §1

ETV6, sequence (P41212 whole entry): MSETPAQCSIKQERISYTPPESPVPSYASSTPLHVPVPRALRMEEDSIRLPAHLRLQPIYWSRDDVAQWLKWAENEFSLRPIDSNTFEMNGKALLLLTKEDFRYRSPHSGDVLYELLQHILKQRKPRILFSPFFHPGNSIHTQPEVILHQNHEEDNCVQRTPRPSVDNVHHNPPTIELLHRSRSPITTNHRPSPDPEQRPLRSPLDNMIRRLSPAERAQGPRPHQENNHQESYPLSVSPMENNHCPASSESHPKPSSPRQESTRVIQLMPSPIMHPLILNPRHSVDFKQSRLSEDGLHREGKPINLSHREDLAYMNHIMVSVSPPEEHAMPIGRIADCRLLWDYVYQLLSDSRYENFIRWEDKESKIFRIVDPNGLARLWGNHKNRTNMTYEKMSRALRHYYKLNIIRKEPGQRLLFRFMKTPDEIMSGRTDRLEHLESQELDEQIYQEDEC
ETV5, sequence (P41161 whole entry): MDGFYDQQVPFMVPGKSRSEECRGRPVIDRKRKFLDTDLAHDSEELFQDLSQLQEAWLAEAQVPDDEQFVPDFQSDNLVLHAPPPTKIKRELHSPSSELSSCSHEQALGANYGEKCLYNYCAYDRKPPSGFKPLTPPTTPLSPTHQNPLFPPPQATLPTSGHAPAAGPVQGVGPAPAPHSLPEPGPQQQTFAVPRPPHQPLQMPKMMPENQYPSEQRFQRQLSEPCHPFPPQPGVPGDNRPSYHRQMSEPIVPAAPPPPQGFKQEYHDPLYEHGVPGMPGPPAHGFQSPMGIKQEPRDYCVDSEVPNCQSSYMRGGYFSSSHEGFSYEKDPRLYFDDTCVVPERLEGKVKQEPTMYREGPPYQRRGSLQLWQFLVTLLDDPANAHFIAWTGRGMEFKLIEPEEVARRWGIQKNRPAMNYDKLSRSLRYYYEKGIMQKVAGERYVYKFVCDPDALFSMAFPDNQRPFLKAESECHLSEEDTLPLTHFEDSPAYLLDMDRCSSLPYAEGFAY
CRX, sequence (O43186 whole entry): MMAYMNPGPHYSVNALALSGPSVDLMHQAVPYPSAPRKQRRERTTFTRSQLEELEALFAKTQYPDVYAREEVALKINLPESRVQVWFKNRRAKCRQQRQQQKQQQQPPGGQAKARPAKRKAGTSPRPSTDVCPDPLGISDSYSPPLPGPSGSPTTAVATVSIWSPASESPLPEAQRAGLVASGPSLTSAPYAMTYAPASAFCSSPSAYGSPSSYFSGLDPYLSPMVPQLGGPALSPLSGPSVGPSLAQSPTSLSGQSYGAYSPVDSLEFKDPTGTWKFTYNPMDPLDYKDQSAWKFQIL
HSF1, sequence (Q00613 whole entry): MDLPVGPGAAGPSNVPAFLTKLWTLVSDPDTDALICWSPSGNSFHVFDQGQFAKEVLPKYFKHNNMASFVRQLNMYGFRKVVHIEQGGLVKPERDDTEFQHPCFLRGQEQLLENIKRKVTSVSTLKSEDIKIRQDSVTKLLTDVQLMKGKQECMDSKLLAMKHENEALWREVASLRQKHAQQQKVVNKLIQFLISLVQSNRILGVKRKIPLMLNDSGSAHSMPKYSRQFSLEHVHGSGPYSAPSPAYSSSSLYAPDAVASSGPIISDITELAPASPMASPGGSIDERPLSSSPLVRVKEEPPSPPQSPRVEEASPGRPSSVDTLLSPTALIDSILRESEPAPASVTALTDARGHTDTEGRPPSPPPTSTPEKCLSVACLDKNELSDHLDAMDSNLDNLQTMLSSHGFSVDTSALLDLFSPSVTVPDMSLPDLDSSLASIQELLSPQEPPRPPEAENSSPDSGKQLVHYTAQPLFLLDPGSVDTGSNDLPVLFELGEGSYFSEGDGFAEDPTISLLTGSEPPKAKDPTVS
ETV1, sequence (P50549 whole entry): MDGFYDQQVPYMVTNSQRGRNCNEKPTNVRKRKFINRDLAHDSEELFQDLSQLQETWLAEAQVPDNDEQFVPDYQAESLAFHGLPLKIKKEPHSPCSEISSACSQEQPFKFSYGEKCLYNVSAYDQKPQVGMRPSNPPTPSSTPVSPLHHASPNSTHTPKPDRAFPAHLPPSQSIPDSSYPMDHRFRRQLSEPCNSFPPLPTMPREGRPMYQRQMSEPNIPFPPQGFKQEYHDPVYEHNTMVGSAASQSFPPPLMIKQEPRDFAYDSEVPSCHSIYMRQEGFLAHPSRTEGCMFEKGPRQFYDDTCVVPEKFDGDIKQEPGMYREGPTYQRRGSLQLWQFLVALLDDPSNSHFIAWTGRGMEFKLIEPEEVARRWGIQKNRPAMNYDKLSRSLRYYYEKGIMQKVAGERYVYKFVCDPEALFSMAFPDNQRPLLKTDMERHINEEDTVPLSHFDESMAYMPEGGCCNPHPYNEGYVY
ELF4, sequence (Q99607 whole entry): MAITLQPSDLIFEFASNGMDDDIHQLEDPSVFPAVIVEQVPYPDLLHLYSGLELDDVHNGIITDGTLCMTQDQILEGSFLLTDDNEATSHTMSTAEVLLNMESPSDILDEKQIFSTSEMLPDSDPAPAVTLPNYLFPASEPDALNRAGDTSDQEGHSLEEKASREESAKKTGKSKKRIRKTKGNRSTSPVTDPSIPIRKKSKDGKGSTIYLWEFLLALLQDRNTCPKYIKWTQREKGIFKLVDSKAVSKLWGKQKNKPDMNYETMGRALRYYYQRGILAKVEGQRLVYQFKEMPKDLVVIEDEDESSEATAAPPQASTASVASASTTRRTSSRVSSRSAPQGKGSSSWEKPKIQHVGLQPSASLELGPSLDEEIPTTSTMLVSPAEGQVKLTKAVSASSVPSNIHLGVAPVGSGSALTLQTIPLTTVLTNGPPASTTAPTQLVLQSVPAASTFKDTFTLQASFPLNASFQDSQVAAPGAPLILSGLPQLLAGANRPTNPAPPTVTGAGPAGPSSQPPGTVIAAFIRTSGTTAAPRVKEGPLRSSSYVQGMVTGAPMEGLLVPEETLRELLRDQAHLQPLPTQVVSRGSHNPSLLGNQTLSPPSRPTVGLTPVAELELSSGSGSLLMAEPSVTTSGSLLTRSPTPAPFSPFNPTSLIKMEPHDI

TAACTT
binding signal [1]: 1.51 fold enrichment (6-mer frequency, TF over GST control) | binding signal [2]: 1.45 fold enrichment (6-mer frequency, TF over GST control) | binding signal [3]: 1.28 fold enrichment (6-mer frequency, TF over GST control) | binding signal [4]: 1.56 fold enrichment (6-mer frequency, TF over GST control) | binding signal [5]: 1.33 fold enrichment (6-mer frequency, TF over GST control) | binding signal [6]: 1.32 fold enrichment (6-mer frequency, TF over GST control) | binding signal [7]: 1.59 fold enrichment (6-mer frequency, TF over GST control) | binding signal [8]: 1.35 fold enrichment (6-mer frequency, TF over GST control) | binding signal [9]: 1.56 fold enrichment (6-mer frequency, TF over GST control) | binding signal [10]: 1.33 fold enrichment (6-mer frequency, TF over GST control) | binding signal [11]: 1.32 fold enrichment (6-mer frequency, TF over GST control) | binding signal [12]: 1.47 fold enrichment (6-mer frequency, TF over GST control) | binding signal [13]: 1.38 fold enrichment (6-mer frequency, TF over GST control) | binding signal [14]: 1.28 fold enrichment (6-mer frequency, TF over GST control) | binding signal [15]: 1.25 fold enrichment (6-mer frequency, TF over GST control) | binding signal [16]: 1.44 fold enrichment (6-mer frequency, TF over GST control) | binding signal [17]: 1.41 fold enrichment (6-mer frequency, TF over GST control) | binding signal [18]: 1.32 fold enrichment (6-mer frequency, TF over GST control)
